# Data as given in PubChem BioAssay (NCI).
# Compounds without any hit were thinned out: in the full panel of roughly 83,000, 20% have a hit.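 Note: values are percent growth. 100 is the growth of untreated cells, values between 100 and 0 indicate rising inhibition; between -100 and 0 indicates cell death.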 Unmarked numbers belong to inactive results. The source made the active and inactive calls. The calls were made as follows: active = growth percent below 10; inactive = the rest.
# Test system: RPMI-8226 leukemia
# Assay: NCI-60 one-dose screen, 48 h (100 = growth as untreated, 0 = no growth, -100 = all killed)
# Settings: 10 µM unless noted
row,Structure (SMILES),growth
1,N#Cc1c(N)nc(NCCO)nc1-c1ccc(F)cc1,94.1%
2,CC/C=C\C[C@H](O)C/C=C1/C(=O)C=C[C@@H]1C/C=C\CCCCO,-12.9% (active)
3,FC(F)(F)c1cc(Nc2ccc3cc(OCCCN4CCOCC4)ccc3n2)ccc1Cl,7.22% (active)
4,N#C/C(=C\c1ccc(Br)cc1)n1nnc2cc(F)c(F)cc21,0% (active)
5,CNC(=O)NCC1OC(n2cnc3c(NC(=O)Nc4ccccc4)ncnc32)C(O[Si](C)(C)C(C)(C)C)C1CC(=O)N(C)OC (centres undefined),-75.4% (active)
6,CN(C)CC1C(=O)O[C@H]2[C@H]1CC/C(COC(=O)c1cc3ccccc3[nH]1)=C\CC[C@@]1(C)O[C@@H]21 (some centres undefined),-15.7% (active)
7,S=C(Cc1ccc2c(c1)CCCC2)N1CCOCC1,112%
8,Cc1cc(Cl)nc(NCc2cc(Nc3ccnc4cc(Cl)ccc34)ccc2F)n1,33.1%
9,COC(=O)[C@]12CC[C@@H](C)[C@H](C)[C@@H]1C1=CC[C@@H]3[C@@]4(C)C(C=O)=C[C@@](C)(CO)[C@@H]4[C@H](O)C[C@@]3(C)[C@]1(C)CC2,-10.1% (active)
10,CCN1CCN(c2cc(C)nc(NCc3cc(Nc4ccnc5cc(Cl)ccc45)ccc3F)n2)CC1,74.4%
11,C=CCOC1=CC(=O)c2ccccc2C1=O,92.7%
12,COc1ccc(-c2nc(SC(C)C)nc(NNC(N)=S)c2C#N)cc1,32.7%
13,Cc1cc(C)c2c(-c3nnc(N)s3)cc(=O)oc2c1,72.3%
14,Oc1c(CN2CCCC2)cc(COCc2ccc(Br)cc2)c2cccnc12,1% (active)
15,O=[N+]([O-])c1ccc(-c2cc(-c3ccc(Nc4nc(Nc5ccc(Cl)cc5)nc(Nc5ccc(Cl)cc5)n4)cc3)no2)cc1,34.7%
16,O=C1/C(=C/c2ccc(F)cc2)C=C(c2ccccc2)N1CCc1ccccc1,89.3%
17,O=C(O)c1ccc2c(c1Cl)C(=O)c1ccccc1C2=O,104%
18,COc1cc(N=Nc2ccc(N)cc2)c(OC)cc1N=Nc1ccccc1.[Cl][Zn][Cl],90.9%
19,O=[N+]([O-])c1ccc(OCCO)cc1,101%

row,Structure (SMILES),growth
1,CCN(CC)c1nc(SCC(=O)Nc2nc3ccc(C)cc3s2)nc(-c2ccccc2)c1C#N,61.4%
2,Cc1cc(NCCCCNc2ccnc3cc(Cl)ccc23)nc(Nc2ccc(C(=O)N3CCCC3)cc2)n1,2.17% (active)
3,COc1ccc(-c2nc3c(c(=O)n2C(C)=O)C(c2ccc(Cl)cc2)c2sc4c(Cl)cccc4c2O3)cc1 (centres undefined),2.22% (active)
4,COc1ccc2[nH]c(O)c(/C=c3/cc4c(c(-c5ccc(F)c(OC)c5)n3)=Nc3ccccc3-4)c2c1,-20.4% (active)
5,N#CC1=C(/N=C/c2ccccc2)Oc2c(ccc3ccccc23)C1c1ccccc1 (centres undefined),11%
6,CC(=O)C(C)Cc1cc2c(cc1C)C(C)(C)CCC2(C)C (centres undefined),100%
7,Cc1ccc(Nc2nc(N)nc(CSCC(=O)NN)n2)cc1,101%
8,Cc1ccc(-c2c(-c3ccccc3)c(=O)oc3ccc(C)cc23)cc1,87.7%
9,N#C/C(=C\c1ccc2c(c1)OCO2)n1nnc2cc(F)c(F)cc21,64.5%
10,Cc1cccc(Cc2cnc(NC(=O)/C=C/c3ccco3)s2)c1,27.9%
11,N=C(N)c1ccc(-c2ccc(-c3cncc4ccccc34)s2)s1,-33.5% (active)
12,COc1ccc2occ(C3=C(c4c[nH]c5ccccc45)C(=O)N(O)C3=O)c2c1,66.7%
13,C=C(C)[C@@H]1CC[C@]2(C(=O)NC3CCCCC3)CC[C@]3(C)[C@H](CC[C@@H]4[C@@]5(C)CCCNC(C)(C)[C@@H]5CC[C@]43C)[C@@H]12,-32.5% (active)
14,O=C(/C=C/c1ccco1)c1ccc(Nc2nc(Nc3ccc(F)cc3)nc(Nc3ccc(Cl)cc3)n2)cc1,23.6%
15,COC(=O)[C@]12CC[C@@H](C)[C@H](C)[C@@H]1C1=CC[C@@H]3[C@@]4(C)C(C=O)=C[C@@](C)(COC(=O)c5ccco5)[C@@H]4C(=O)C[C@@]3(C)[C@]1(C)CC2,14.6%
16,COc1cccc(-c2nn(-c3ccccc3)cc2-c2ccnc(NCCNC(=O)Nc3ccc(Cl)c(Cl)c3)c2)c1,11.9%
17,Cc1cc(N2CCCC2)nc(NCc2cc(Nc3ccnc4cc(Cl)ccc34)ccc2F)n1,-44.2% (active)
18,COc1cc(/C=C/C(=O)c2c(C)nc3ccccc3c2C)ccc1OCCCN1CCN(C(=O)c2ccco2)CC1,31.4%

# Test system: OVCAR-8 ovarian
# Assay: as above
# Settings: 10 µM unless noted
row,Structure (SMILES),growth
1,N#Cc1c(N)nc(NCCO)nc1-c1ccc(F)cc1,99.7%
2,CC/C=C\C[C@H](O)C/C=C1/C(=O)C=C[C@@H]1C/C=C\CCCCO,-27.5% (active)
3,FC(F)(F)c1cc(Nc2ccc3cc(OCCCN4CCOCC4)ccc3n2)ccc1Cl,31.3%
4,N#C/C(=C\c1ccc(Br)cc1)n1nnc2cc(F)c(F)cc21,8.14% (active)
5,CNC(=O)NCC1OC(n2cnc3c(NC(=O)Nc4ccccc4)ncnc32)C(O[Si](C)(C)C(C)(C)C)C1CC(=O)N(C)OC (centres undefined),20.4%
6,CN(C)CC1C(=O)O[C@H]2[C@H]1CC/C(COC(=O)c1cc3ccccc3[nH]1)=C\CC[C@@]1(C)O[C@@H]21 (some centres undefined),-45.6% (active)
7,S=C(Cc1ccc2c(c1)CCCC2)N1CCOCC1,104%
8,Cc1cc(Cl)nc(NCc2cc(Nc3ccnc4cc(Cl)ccc34)ccc2F)n1,50.6%
9,COC(=O)[C@]12CC[C@@H](C)[C@H](C)[C@@H]1C1=CC[C@@H]3[C@@]4(C)C(C=O)=C[C@@](C)(CO)[C@@H]4[C@H](O)C[C@@]3(C)[C@]1(C)CC2,-2.42% (active)
10,CCN1CCN(c2cc(C)nc(NCc3cc(Nc4ccnc5cc(Cl)ccc45)ccc3F)n2)CC1,69.6%
11,C=CCOC1=CC(=O)c2ccccc2C1=O,57.2%
12,COc1ccc(-c2nc(SC(C)C)nc(NNC(N)=S)c2C#N)cc1,71.2%
13,Cc1cc(C)c2c(-c3nnc(N)s3)cc(=O)oc2c1,102%
14,Oc1c(CN2CCCC2)cc(COCc2ccc(Br)cc2)c2cccnc12,-27% (active)
15,O=[N+]([O-])c1ccc(-c2cc(-c3ccc(Nc4nc(Nc5ccc(Cl)cc5)nc(Nc5ccc(Cl)cc5)n4)cc3)no2)cc1,99%
16,O=C1/C(=C/c2ccc(F)cc2)C=C(c2ccccc2)N1CCc1ccccc1,45.6%
17,O=C(O)c1ccc2c(c1Cl)C(=O)c1ccccc1C2=O,118%
18,COc1cc(N=Nc2ccc(N)cc2)c(OC)cc1N=Nc1ccccc1.[Cl][Zn][Cl],98.8%
19,O=[N+]([O-])c1ccc(OCCO)cc1,98.7%

row,Structure (SMILES),growth
1,CCN(CC)c1nc(SCC(=O)Nc2nc3ccc(C)cc3s2)nc(-c2ccccc2)c1C#N,89.5%
2,Cc1cc(NCCCCNc2ccnc3cc(Cl)ccc23)nc(Nc2ccc(C(=O)N3CCCC3)cc2)n1,11.5%
3,COc1ccc(-c2nc3c(c(=O)n2C(C)=O)C(c2ccc(Cl)cc2)c2sc4c(Cl)cccc4c2O3)cc1 (centres undefined),-23% (active)
4,COc1ccc2[nH]c(O)c(/C=c3/cc4c(c(-c5ccc(F)c(OC)c5)n3)=Nc3ccccc3-4)c2c1,60.4%
5,N#CC1=C(/N=C/c2ccccc2)Oc2c(ccc3ccccc23)C1c1ccccc1 (centres undefined),12.5%
6,CC(=O)C(C)Cc1cc2c(cc1C)C(C)(C)CCC2(C)C (centres undefined),101%
7,Cc1ccc(Nc2nc(N)nc(CSCC(=O)NN)n2)cc1,103%
8,Cc1ccc(-c2c(-c3ccccc3)c(=O)oc3ccc(C)cc23)cc1,93.9%
9,N#C/C(=C\c1ccc2c(c1)OCO2)n1nnc2cc(F)c(F)cc21,60.7%
10,Cc1cccc(Cc2cnc(NC(=O)/C=C/c3ccco3)s2)c1,13.7%
11,N=C(N)c1ccc(-c2ccc(-c3cncc4ccccc34)s2)s1,-67.9% (active)
12,COc1ccc2occ(C3=C(c4c[nH]c5ccccc45)C(=O)N(O)C3=O)c2c1,90.5%
13,C=C(C)[C@@H]1CC[C@]2(C(=O)NC3CCCCC3)CC[C@]3(C)[C@H](CC[C@@H]4[C@@]5(C)CCCNC(C)(C)[C@@H]5CC[C@]43C)[C@@H]12,-16.7% (active)
14,O=C(/C=C/c1ccco1)c1ccc(Nc2nc(Nc3ccc(F)cc3)nc(Nc3ccc(Cl)cc3)n2)cc1,87.9%
15,COC(=O)[C@]12CC[C@@H](C)[C@H](C)[C@@H]1C1=CC[C@@H]3[C@@]4(C)C(C=O)=C[C@@](C)(COC(=O)c5ccco5)[C@@H]4C(=O)C[C@@]3(C)[C@]1(C)CC2,24.8%
16,COc1cccc(-c2nn(-c3ccccc3)cc2-c2ccnc(NCCNC(=O)Nc3ccc(Cl)c(Cl)c3)c2)c1,7.05% (active)
17,Cc1cc(N2CCCC2)nc(NCc2cc(Nc3ccnc4cc(Cl)ccc34)ccc2F)n1,-54.5% (active)
18,COc1cc(/C=C/C(=O)c2c(C)nc3ccccc3c2C)ccc1OCCCN1CCN(C(=O)c2ccco2)CC1,73.5%
